Bioassay records (PubChem BioAssay)
Only some compounds are listed: those with a hit (about 14% of all), similar ones and a draw of the others.
HCV inhibitor – qHTS Assay for Inhibitors of Hepatitis C Virus (HCV). Potency, µM (titrated, usually from 41.8 µM), for the others: top-dose activity change, negative = inhibition, most hits filed as inhibitors. AID 651820, 2012. Huh7.5.1 HCVcc-Cre infection, luciferase reporter, 44 h. 3.4% of 340,000 active; note: potency is the fitted concentration of half-maximal effect
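1,000 cells/well; 4 h culture; + compound; + HCVcc-Cre (~0.5 moi); 44 h; luciferase substrate, RT 15 min; read 15 sec.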
Pf growth 96h – Primary qHTS for delayed death inhibitors of the malarial parasite plastid, 96 hour incubation; AID 504834, 2011; Potency, µM (titrated, usually from 28.7 µM), without a hit: top-dose activity change, negative = inhibition, hits mostly inhibitors; P. falciparum luciferase reporter growth, 96 h; 6.9% of 320,000 active; note: potency is the fitted concentration of half-maximal effect
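P. falciparum expressing integrated firefly luciferase grown in erythrocytes (2% hematocrit, 0.05% parasitemia final) with compounds for 96 hours at 37 C, 5% CO2. Growth inhibition read as loss of luminescence after adding luciferase detection reagent.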
HCMV inh – qHTS Assay for inhibitors of the human cytomegalovirus (HCMV) | HFF cells, HCMV-luciferase reporter, 72 h; hits give low values | 4.5% of 410,000 active | activity change, negative = inhibition, % at 57.5 µM; in the data active = activity change below about -60%; inconclusive = no clear call, values can overlap the other calls; inactive = above about -39%
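Human foreskin fibroblasts infected with luciferase-reporter HCMV at MOI 1 PFU/cell, compounds at two doses. Luciferase measured 72 h post infection; normalized to buffer-only basal and Salinomycin (10uM) controls.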
LASV entry inh – qHTS for Inhibitors of binding or entry into cells for Lassa Virus; Lassa virus pseudotype entry inhibition, cell reporter; Potency, µM (top dose mostly 37.9 µM), for the others: top-dose activity change, negative = inhibition, hits mostly inhibitors; 1.2% of 300,000 active; AID 540256, 2011; calls by dose curve; tested in HEK293 cells; note: potency is the fitted concentration of half-maximal effect; nearly all actives have a fitted effect of over 50% in size
Pf growth 48h – Primary qHTS for delayed death inhibitors of the malarial parasite plastid, 48 hour incubation. P. falciparum luciferase growth in erythrocytes, 48 h. Potency, µM (highest dose often 28.7 µM), for the others: at the top dose activity change, negative = inhibition, actives largely listed as inhibitors. 5.9% of 310,000 active; note: potency is the fitted concentration of half-maximal effect
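Compounds are pin-transferred into medium, infected erythrocytes (2% hematocrit, 0.1% parasitemia final) are added, and plates sit one parasite generation at 37 C in 5% CO2. Detection reagent is then added and luminescence measured.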
Marburg entry inh – qHTS for inhibitors of binding or entry into cells for Marburg Virus | Marburg virus pseudotyped entry inhibition, cell reporter | Potency, µM (doses to about 37.8 µM), inactives show at the highest dose activity change, negative = inhibition, most hits filed as inhibitors | 1.8% of 300,000 active; calls by dose curve; tested in HEK293 cells; note: potency is the fitted concentration of half-maximal effect
Numbers without * were called inactive; u = inconclusive; x = not tested or not shown; + = active, no number; ! = a repeat was not active; [ ] = remark or other dose. Unless noted, calls come from the whole dose curve; as a rule, active = well fitted inhibition curve with a large enough effect; inconclusive = small, poorly fitted or top-dose-only effect, or another doubt; inactive = no such curve, though single readings can be large or run the other way. % is set by controls: 0 for no effect and ±100 for the full control effect.

SMILES	HCV inhibitor	Pf growth 96h	HCMV inh	LASV entry inh	Pf growth 48h	Marburg entry inh
CCN(CC)S(=O)(=O)c1cc(NC(=O)C2CCN(c3ncnc4sc(C)c(C)c34)CC2)ccc1Cl	6.3µM*	5.2µM*	-82*	u	12µM*	3.5µM*
COc1ccccc1N1CCN(C(=O)C(=O)c2cn(CC(=O)N3CCCC3)c3ccccc23)CC1	-4%	9.3µM*	3	x	u	x
c1ccc(CNc2nc(NCc3ccccc3)c3sccc3n2)cc1	x	x	-80*	x	x	x
CCn1c(=O)cc(OCC(=O)Nc2ccc(C)cn2)c2ccccc21	-15%	x	-61*	-9%	0%	27%
CNS(=O)(=O)c1cn(CC(=O)Nc2cccc(OC)c2)cc1S(=O)(=O)NC	x	x	-21	0%[46.1 µM]	x	x
COc1ccc(NC(=O)C2CCCN(S(=O)(=O)c3ccc4c(c3)CCCN4C(C)=O)C2)cc1Cl (stereo unspecified)	2.5µM*	20%	u	u	u	-10%[46.1 µM]
COc1cccc(CC(=O)Nc2cc(C(F)(F)F)ccc2N2CCCC2)c1	-28%	13µM*	8	x	u	x
O=C(O)CNc1nc(-c2ccccc2)nc2c1oc1ccccc12	3%	-1%	0	x	-4%	x
CC(=O)c1ccc(N2CCN(C(=O)CCC(=O)c3cccs3)CC2)cc1	10%	u	-82*	10%	-17%	3%
CSc1ccc(CNCCCSc2ncccn2)cc1	-6%	u	-7	u	-14%	u
CCOc1ccc(NS(=O)(=O)c2csc(C(N)=O)c2)cc1	-10%	1%	u	1%	1.9µM*	u
O=c1nc2scc(-c3ccccc3)n2c2ccccc12	-9%	-27%	u	10%	2%	-2%
COC(=O)CCCC1=CC2=CC(=O)C(C)(OC(=O)c3cccs3)C(=O)C2=CN1CCCCO (stereo unspecified)	19%	13µM*	8	x	u	35%[14.2 µM]
CN1[C@@H]2CC[C@H]1CC(OC(=O)C(O)c1ccccc1)C2 (stereo partly specified)	1%	2%	-12	x	-10%	x
Cc1cc(=O)n2nc(N3CCC(C(=O)N4CCN(c5ccccc5)CC4)CC3)sc2n1	-11%	6%	-31	6%[46.1 µM]	-29%	u
CCc1cc(SC#N)cc(CC)c1NC(=O)CCl	u	u	-74*	u	10µM*	-18%
COc1ccc(Cl)cc1C(=O)Nc1cccc2ncccc12	u	0.23µM*	12	x	u	x
Cc1ccc(-c2nc(P(=O)(c3ccccc3)c3ccccc3)c(N3CCOCC3)o2)cc1	u	10µM*	-7	u	10µM*	10µM*
COc1ccc(CC(=O)Nc2sc3c(c2C(N)=O)CCCC3)cc1	u	-6%	-24	-16%[46.1 µM]	x	-3%[46.1 µM]
COc1cc(O)ccc1C(=O)CCc1ccc(O)cc1	-16%	u	-3	u	u	7%
O=C(Nc1c(C(=O)Nc2ccc(F)cc2)oc2ccccc12)c1ccccc1F	x	x	-2	-3%[46.1 µM]	x	7%[46.1 µM]
CN/N=C(\Cc1nc2ccccc2[nH]1)c1ccc([N+](=O)[O-])cc1	-24%	u	107	x	u	x
C/C(=N\NC(=O)Cc1c[nH]c2ccccc12)c1ccc2ccccc2c1	-15%	-6%	81	4µM*	u	u
Cc1ccccc1C1=NC(C)(CC(=O)Nc2ccc(F)cc2F)ON1C (stereo unspecified)	x	x	-3	x	x	x
CC(=O)Nc1ccc(OCc2nnc(-c3ccccc3)o2)cc1	5%	3.7µM*	18	13%[46.1 µM]	28%	-5%[46.1 µM]
